IL1B secr inh: inhibitors of inflammasome signaling (IL-1 beta secretion) | THP-1 LPS/ATP IL-1B secretion, AlphaLISA, 16 h; hits give low values | activity change, % at 57.5 µM | hit rate 4.7% among 360,000; in the data active means activity change below about -50%; inconclusive means mostly about -30% to -49%
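Secreted IL-1B measured by AlphaLISA bead assay after 16 h compound exposure of THP-1 cells; compounds (final up to 57.5 uM) added 1 h before LPS (250 ng/mL) and ATP (1.25 mM) stimulation; lower signal means less secretion.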
TDP1 cell noCPT: qHTS for Inhibitors of human tyrosyl-DNA phosphodiesterase 1 (TDP1): qHTS in cells in absence of CPT. DT40 Tdp1-/- hTDP1 cells, no CPT, ATP luminescence, 48 h. hit rate 15% among 420,000. Potency, µM (titrated, usually from 46.2 µM), inactives show top-dose activity change, negative = growth inhibition, hits mostly inhibitors. AID 686978, 2013; further: potency means the concentration at half of the fitted maximal effect; nearly all actives have a fitted effect of over 55% in size
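Compound effects on proliferation are scored in DT40 Tdp1-/-;hTDP1 cells in the absence of CPT. ATP levels (CellTiter-Glo luminescence) are recorded after a ≥48 hr, 37 °C incubation.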
TDP1 cell CPT: DT40-hTDP1 cell growth loss with CPT; chicken DT40 Tdp1-/-;hTDP1 cells + 20 nM CPT, ATP luminescence, 48 h; Potency, µM (highest dose often 46.2 µM), for inactives: top-dose activity change, negative = growth inhibition, usual class: inhibitors; hit rate 12% among 420,000; AID 686979; further: potency means the concentration at half of the fitted maximal effect; nearly all actives have a fitted effect of over 55% in size
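Cell growth measured by CellTiter-Glo luminescence after a minimum 48 h, 37 C compound exposure with 20 nM CPT in Tdp1-knockout DT40 cells stably expressing hTDP1, seeded 400/well; qHTS titration format.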
HT1080-NT tox: kills 2HG-producing HT-1080-NT fibrosarcoma cells. HT-1080-NT fibrosarcoma viability, CellTiter-Glo ATP luminescence, 48 h. Potency, µM (series often up to 46.1 µM), for inactives: at the top dose activity, negative = less viability, most hits filed as cytotoxic. hit rate 1.6% among 360,000. AID 686970;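 further: NT is the 2HG producing partner of a matched IDH1 knockdown line; potency means the concentration at half of the fitted maximal effect; 0% = DMSO-treated cells and -100% = media-only wells without cells; nearly all actives have a fitted effect of over 55% in size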
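Read-out is CellTiter-Glo luminescence after 10 minutes at room temperature, following 48 hours' compound treatment of HT-1080-NT cells (750 cells/well, RPMI, 5% FBS, 37 degrees C).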
HT1080 IDH1KD tx: HT-1080 IDH1 knockdown cell toxicity (counter line). HT-1080 IDH1 knockdown viability, ATP luminescence, 48 h. Potency, µM (highest dose often 46.1 µM), inactives show at the top dose activity, negative = toxicity, usual class: cytotoxic. hit rate 2% among 360,000. AID 686971;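 further: potency means the concentration at half of the fitted maximal effect; 0% = DMSO wells and -100% = cell-free medium wells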
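Cytotoxicity counter-line: IDH1KD HT-1080, 48 h, CellTiter-Glo. Curves classed by r2, magnitude and activity.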
12-LOX inh: inhibitors of human 12S-lipoxygenase ALOX12 | purified 12hLO, xylenol orange hydroperoxide absorbance | hit rate 1.1% among 580,000 | Potency, µM (top dose mostly 108 µM), without a hit: top-dose activity change, negative = inhibition, actives largely listed as inhibitors | AID 1671190 | P18054; further: potency means the concentration at half of the fitted maximal effect
Target sequence (P18054 whole entry, looked up): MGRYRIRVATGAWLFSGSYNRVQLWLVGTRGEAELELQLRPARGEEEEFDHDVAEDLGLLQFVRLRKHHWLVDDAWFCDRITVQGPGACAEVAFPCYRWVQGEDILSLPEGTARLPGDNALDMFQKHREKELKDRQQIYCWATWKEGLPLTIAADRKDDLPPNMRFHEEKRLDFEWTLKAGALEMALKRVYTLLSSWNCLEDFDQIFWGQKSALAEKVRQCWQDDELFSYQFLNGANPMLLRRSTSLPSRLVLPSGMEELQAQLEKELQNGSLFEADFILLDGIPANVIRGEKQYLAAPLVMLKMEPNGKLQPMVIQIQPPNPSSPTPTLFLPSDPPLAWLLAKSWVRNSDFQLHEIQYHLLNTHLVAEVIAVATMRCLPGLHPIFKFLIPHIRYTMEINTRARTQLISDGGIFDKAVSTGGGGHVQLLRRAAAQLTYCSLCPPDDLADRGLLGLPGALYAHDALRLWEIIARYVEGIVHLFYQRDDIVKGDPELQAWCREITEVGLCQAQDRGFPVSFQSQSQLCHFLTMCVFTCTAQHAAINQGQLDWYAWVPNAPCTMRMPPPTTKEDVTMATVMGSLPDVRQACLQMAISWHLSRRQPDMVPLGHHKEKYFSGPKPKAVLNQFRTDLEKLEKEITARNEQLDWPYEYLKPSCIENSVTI
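Hydroperoxide product was detected by ferrous iron/xylenol orange as the 573 to 405 nm absorbance ratio. Arachidonic acid at 40 uM (final) was turned over for 30 min at room temperature by 150 nM human 12hLO, pH 7.0 Hepes buffer, after 15 min compound preincubation.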
* = called active by the depositor; ? = inconclusive; · = not tested or not shown; [ ] = dose if it differs, or a comment. The sample as a whole holds a higher share of hits than the screen did. Unless noted, the call rests on the fitted dose curve; in most records, active means well fitted curve in the direction sought with a large enough effect; inconclusive means small, poorly fitted or top-dose-only effect, or another doubt; inactive means no such curve, though single readings can be large; an effect the other way counts as inactive or inconclusive. Unless noted, on the % scale 0 is the no-effect control and ±100 the full control effect.

SMILES	IL1B secr inh	TDP1 cell noCPT	TDP1 cell CPT	HT1080-NT tox	HT1080 IDH1KD tx	12-LOX inh
CCc1ccccc1NC(=O)N1CCc2ccccc21	-4	?	23µM*	-4%	9%	-17%
COc1ccc(S(=O)(=O)N2CCN(c3ccccc3)CC2)cc1-c1noc(C2CCCCC2)n1	·	·	·	·	·	0%
CCOc1cccc2sc(N(CCN(C)C)C(=O)CCS(=O)(=O)c3ccccc3)nc12	-19	-4%	?	5%	13%	372%
CCCS(=O)(=O)N1CCCC(C(=O)NCCc2ccccc2)C1 (stereo unspecified)	12	5%	33%	13%	4%	11%
Cc1cnc(NC(=O)C(C)(C)n2cc(-c3ccc4c(c3)OCCO4)cn2)s1	·	·	·	·	·	10%
CN(C)CCC1c2ccc(Cl)cc2CCc2cccnc21 (stereo unspecified) (tested in a mixture with another compound)	-75*	?	-6%	-17%	-13%	?
CC(C)C(=O)N(Cc1cc2ccccc2[nH]c1=O)C(C)(C)C	11	21µM*	-18%	21%	2%	0%
Cc1ccc(-n2ncc3c(Nc4ccccc4C)ncnc32)cc1	·	16µM*	?	·	·	-2%
CCCCN(Cc1cc2ccccc2[nH]c1=O)S(=O)(=O)c1ccc(C)cc1	-12	23µM*	?	-9%	-12%	312%
CC(NCc1ccc(-c2ccccc2)cc1)C(O)c1ccccc1 (stereo unspecified)	-96*	18µM*	?	?	15µM*	?
CCN(C1CCOCC1)C1CN(C(=O)c2cnn(C)c2)C1	·	·	·	·	·	22%
COc1ccccc1C(=O)NCC(=O)N=Nc1c(O)n(C(C)C)c2ccccc12	-7	18µM*	?	-3%	4%	-2%
O=c1[nH]c(SCc2nc3ccccc3n2Cc2ccccc2)nc2ccccc12	4	-21%	-26%	-12%	-15%	-6%
CN(C)c1nccc(N(Cc2ccccc2)Cc2ccccc2)c1C#N	-13	29µM*	18µM*	-18%	-2%[9.24 µM]	3.2µM*
Cc1ccccc1Cn1c2ccccc2c2cnn(CC(=O)N3CCC(C)CC3)c(=O)c21	·	15µM*	21µM*	·	·	?
O=C(c1cc2cc(F)ccc2[nH]1)N1CCCC(Nc2ccc(F)cc2)C1 (stereo unspecified)	1	?	15µM*	-28%	?	-9%
COc1ccc(CNC(=O)CN(C)c2nn3c(=O)cc(C)nc3s2)cc1	·	-1%	-10%	·	·	-7%
Cc1oc(-c2cccc(Cl)c2)nc1CN1CCCC(C(=O)NCc2ccc(F)cc2)C1 (stereo unspecified)	·	5.8µM*	5.8µM*	·	·	0%
O=C(CN1CCOCC1)N1CCC(c2nc(CCOCC3CCCC3)no2)C1 (stereo unspecified)	·	·	·	·	·	32%
CCOC(=O)N1CCN(C(=O)C[C@@H]2C[C@@]3(C(=O)OCC)CCCC=C3N(CCC3=CCCCC3)C2=O)CC1	-14	16µM*	?	?	?	-27%
CC1=C(C(=O)OCc2ccccc2)C(c2ccccc2Br)NC(=O)N1 (stereo unspecified)	-72*	?	-2%	-23%	-27%	?
COc1cc(CNC(=O)N2CCN(S(=O)(=O)c3ccc(Cl)s3)CC2)ccc1OC(F)F	·	·	·	·	·	3%
CN(C)CC1CCCCC1OC(=O)/C=C/c1ccc(Cl)cc1Cl (stereo unspecified)	-79*	?	?	-29%	-15%	-10%
N#Cc1ccc(O[C@@H]2CCOC[C@H]2NC(=O)NCc2ccco2)cc1	·	·	·	·	·	34%
O=C(NCCCN1CCN(c2ccccc2)CC1)c1cc2c(s1)-c1ccccc1OC2	·	23µM*	?	·	·	-20%
SMILES	IL1B secr inh	TDP1 cell noCPT	TDP1 cell CPT	HT1080-NT tox	HT1080 IDH1KD tx	12-LOX inh
Cc1ccc(C)c(Cn2c(SCC(=O)NCc3ccccc3)nc3ccccc32)c1	·	18µM*	?	·	·	-22%
CCOc1ccc(Nc2nc(N)nc(CN3CCN(c4ccccc4F)CC3)n2)cc1	-8	18µM*	-10%	-1%	-16%	1%
C=C1CCC[C@]2(C)C[C@H]3OC(=O)C(CN(C)CC(OC)OC)[C@H]3CC12 (stereo partly specified)	-92*	?	?	-2%	?	0%
Cn1c(=O)c2c(nc(NCc3ccccc3)n2CCCc2ccccc2)n(C)c1=O	-1	5.2µM*	9.2µM*	-7%	-15%	-5%
COc1ccc2nc(NC(=O)CCc3ccc(OC)c(OC)c3)sc2c1	-10	?	-19%	0%	-14%	1%
CCn1c(SCc2ccc(Cl)c(Cl)c2)nnc1C(C)NC(=O)c1ccc(OC)cc1 (stereo unspecified)	-8	16µM*	16µM*	6%	5%	-8%
Cc1cc(=O)[nH]c2nnc(-c3ccc(Cl)cc3)n12	2	?	-1%	11%	10%	7%
CC1CCC(NC(=O)C(=O)Nc2ccc(C(C)(C)C)cc2)CC1 (stereo unspecified)	·	·	·	·	·	-24%
O=C(C1CCCN(S(=O)(=O)c2ccc(F)cc2)C1)N1CCCCC1 (stereo unspecified)	32	23µM*	-15%	7%	7%	-2%
